Values joined by “and” are separate entries in the source; they are usually repeats but may differ in a detail not shown here. Equal values may be shown once. Out of some 420,000 compounds screened, about 50,000 (12%) were called active. About 26% were inconclusive and are not listed. What follows is part of a selection rich in actives, with near analogues and random picks from the rest. A number with no mark means an inactive call. Calls come from the whole dose curve; as a rule, active = well fitted inhibition curve with a large enough effect; inconclusive = small, poorly fitted or top-dose-only effect; inactive = flat fitted curve, though single readings scatter.
Experiment: qHTS for Inhibitors of human tyrosyl-DNA phosphodiesterase 1 (TDP1): qHTS in cells in presence of CPT; note: nearly all actives have a fitted effect of over 55% in size
Conditions: chicken DT40 Tdp1-/-;hTDP1 cells + 20 nM CPT, ATP luminescence, 48 h; series mostly up to 46.2 µM; activity change, negative = growth inhibition: at the top concentration
How it was run: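 Chicken DT40 Tdp1-/- cells stably complemented with human TDP1 were seeded at 400 cells/well in medium containing 20 nM camptothecin, exposed to pin-transferred compounds, and grown at 37 °C for at least 48 hr. Viability was read as ATP luminescence.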
% is set by controls: 0 for no effect and ±100 for the full control effect; potency is the fitted concentration of half-maximal effect.

Row | SMILES | activity change, negative = growth inhibition | Potency
1 | Cc1sc2nc(SCCO)n(-c3ccccc3)c(=O)c2c1C |  | 13 µM (active)
2 | O=c1[nH]n(-c2ccc([N+](=O)[O-])cc2)c(=O)c2ccccc12 | -3.34% | 
3 | Cc1ccc2c(c1)N(CC(=O)N1CCC(O)CC1)C(=O)CO2 | 2.52% | 
4 | O=C(O)C(F)(F)C(NCc1ccccc1)c1ccccc1 (stereo not given) | -10.3% | 
5 | O=C(C1CCCO1)N1CCN(C(=O)C23CC4CC(CC(C4)C2)C3)CC1 (stereo not given) | -21.8% | 
6 | Cc1cc(=O)[nH]c(SCc2ccc(Cl)cc2)n1 | -0.663% | 
7 | CC(=O)Nc1ccc(Sc2ccccc2C(=O)N2CCCC2)cn1 | -23.3% | 
8 | CC1(c2nnc(-c3ccncc3)o2)CC(c2cccnc2)=NO1 (stereo not given) | 1.74% | 
9 | Cc1cc(OC(C)C(=O)NC2CC(C)(C)NC(C)(C)C2)c2c(C)cc(=O)oc2c1 (stereo not given) | 2.25% | 
10 | Cc1cccn2c(=O)c(/C=C(\C#N)S(=O)(=O)c3ccc(Cl)cc3)c(N3CCC(C(N)=O)CC3)nc12 | 0.471% | 
11 | COCCn1c(C)cc(C(=O)CSc2ncnc3sc4c(c23)CCC4)c1C | -11.5% | 
12 | COC(=O)c1c(C)cc(O)c(C)c1O | -9.14% | 
13 | COc1ccc(NC(=O)Cn2ncn3c(cc4ccccc43)c2=O)c(OC)c1OC | 18.6% | 
14 | CCOc1cccc2cc(C(=O)OCC(=O)Nc3c(C)cccc3CC)c(=O)oc12 | -27.3% | 
15 | Cc1cc2cc3c(N)[nH]nc3nc2cc1C | 1.04% | 
16 | COc1ccccc1CNS(=O)(=O)CC12CCC(CC1=O)C2(C)C (stereo not given) | -2.24% | 
17 | CCOC(=O)c1c(NC(=O)NC(C)(C)C)sc2c1CCN(C)C2 | 12.6% | 
18 | COc1ccc(/C=C/C(=O)NC(=S)N2CCCC(C(N)=O)C2)cc1 (stereo not given) | 15% | 
19 | Cc1ccc(S(=O)(=O)N2CCN(c3ncnc4ccccc34)CC2)cc1 |  | 461 nM (active) and 1.58 µM (active)
20 | CN(C)N=Nc1ccc2nc[nH]c2c1 | -13.5% | 
21 | CCCCn1c(N)c(N(CCC(C)C)C(=O)COC(=O)c2ccc(CC)cc2)c(=O)[nH]c1=O | -20.8% | 
22 | COc1ccc(C(=O)N/N=C(\C)CC(=O)Nc2ccc(Cl)cn2)cc1 | 22.2% | 
23 | C=CCn1c(SCc2c(C)noc2C)nc2sc3c(c2c1=O)CCC(C)C3 (stereo not given) |  | 14.6 µM (active)
24 | O=C(Nc1ccc(-n2cccn2)cc1)C1CCN(Cc2ccsc2)CC1 | 4.59% | 

Row | SMILES | activity change, negative = growth inhibition | Potency
25 | Cc1ccccc1N1CC(C(=O)Nc2ccc3c(c2)OCO3)CC1=O (stereo not given) | -10.8% | 
26 | Cc1ccc(Cl)cc1NC(=S)N(CCN(C)C)Cc1cccs1 | -27.7% | 
27 | O=C(NCc1ccccc1)c1cc(-c2cccc(Cl)c2)on1 | -18.1% | 
28 | CCCc1ccc(OCC(O)CN2CCN(CCO)CC2)cc1 (stereo not given) | 6.86% | 
29 | CCc1ccc[n+](-c2nc([O-])sc2C=O)c1 | -0.903% | 
30 | O=C(Nc1ccccc1Cl)O/N=C(/c1ccccc1)c1ccccn1 | 4.12% | 
31 | COc1ccc(-c2cc3ccc(OCc4nn[nH]n4)cc3oc2=O)cc1 | 8.26% | 
32 | C/C(=N\NC(=O)c1cccnc1)c1ccc(-n2ccnc2)cc1 | 6.18% | 
33 | Cc1cc(S(=O)(=O)NCc2ccccn2)c(Cl)cc1Cl | -2.32% | 
34 | CN(Cc1ccc(C(F)(F)F)cc1)C(=O)[C@H]1O[C@@H](n2cnc3c(N)ncnc32)[C@H](O)[C@@H]1O |  | inactive
35 | CC(C)NC(=O)/C(C#N)=C\c1ccc(N(C)C)c(Br)c1 | 8.04% | 
36 | CCN1C(=O)c2cccc3c(N)ccc1c23 |  | 11.6 µM (active)
37 | O=[N+]([O-])c1c(NCCO)cc(Sc2nc3ccccc3s2)c2nonc12 |  | 0.82 µM (active)
38 | COC(=O)[C@]1(C)N[C@H](CN(C)C(=O)c2ccc(C(C)(C)C)cc2)[C@@H]2C(=O)N(C)C(=O)[C@@H]21 | -7.64% | 
39 | NC(=O)c1ncc(C(F)(F)F)cc1Oc1ccc(F)cc1 | 0.776% | 
40 | COc1ccc(Cc2nc3ccc(C(=O)NCc4ccc(OC)cc4OC)cc3o2)cc1 |  | 16.4 µM (active)
41 | COc1ccccc1OCCNC(=O)c1cc([N+](=O)[O-])cc([N+](=O)[O-])c1 | 2.49% | 
42 | Cn1c(N)c(C(=O)COC(=O)c2ccccc2NCc2ccco2)c(=O)n(C)c1=O | -11.2% | 
43 | COc1ccc(-n2nnnc2CNC(=O)c2ccc3ccccc3c2)cc1 | -13.1% | 
44 | O=C(/C=C/c1ccc(F)cc1)Nc1cccc(S(=O)(=O)Nc2cccc(C(F)(F)F)c2)c1 |  | 14.6 µM (active)
45 | COc1ccc(CNC(=O)C(=O)NCC2OCCN2C(=O)c2ccc(OC)cc2)cc1 (stereo not given) | 3.1% | 
46 | CC(=O)N1Cc2cc(C(=O)NCc3cccc(F)c3)nc(-c3cccc(C4=CCCC4)c3)c2[C@H]1CCO |  | 18.4 µM (active)
47 | O=C(c1ccc(Cl)nc1)N1CCN(S(=O)(=O)c2ccc3c(c2)OCCO3)CC1 | -29.3% | 
48 | CCC(=O)Nc1ccc(C(=O)N2CCN(C(=O)c3ccco3)CC2)cc1 | -9.24% | 

Row | SMILES | activity change, negative = growth inhibition | Potency
49 | O=C(OCc1ccc([N+](=O)[O-])cc1)C1CC(=O)N(Cc2ccccc2Cl)C1 (stereo not given) | -4.97% | 
50 | Cc1n[nH]c(=O)c2c(NC(=O)COC(=O)c3ncc(Cl)c(Cl)c3Cl)oc(C)c12 | 5.53% | 
51 | O=C(O)C1CC=C(Cl)CC1C(=O)NCc1ccccc1 (stereo not given) | -22% | 
52 | N#Cc1ccc[n+](CC(=O)c2ccc(O)c(O)c2)c1 | -3.73% | 
53 | Cc1cc(NC(=O)CSCc2nc(-c3cccc(Cl)c3)oc2C)no1 | -4.98% | 
54 | O=C(NC1=CC(=O)c2ccccc2C1=O)c1ccccc1 |  | 0.651 µM (active)
55 | COc1c(C=O)c(CCN(C)C(=O)c2ccc(F)cc2)cc2c1OCO2 | 1.5% | 
56 | COc1ccc(OC)c(NC(=O)c2sc3nc(C)cc(C)c3c2N)c1 | -1.45% | 
57 | COc1ccc(-c2noc(COc3ccc(Cl)c(C)c3)n2)cc1 | -10.7% | 
58 | CC(C)N(C(=O)[C@H]1C[C@H](CC(=O)NC(C)(C)C)C(=O)N2CCc3c([nH]c4ccc(Cl)cc34)[C@]12C)C(C)C |  | 7.31 µM (active)
59 | c1coc(CNc2ncnc3ccccc23)c1 |  | 7.08 µM (active) and 10.3 µM (active)
60 | CC1(C)C2CC[C@]3(C)C(CC=C4[C@@H]5C[C@@](C)(CO)CC[C@]5(C(=O)O)CC[C@]43C)[C@@]2(C)CC[C@@H]1O (stereo not given in full) | -4.91% | 
61 | CN(CC(=O)Nc1ccc(S(=O)(=O)N2CCCC2)cc1)Cc1ccc(Cl)c(Cl)c1 | -74.4% | 
62 | COc1ccc(C2CC(=O)Oc3ccc(C(C)(C)C)cc32)cc1 (stereo not given) | 3.87% | 
63 | Cn1c(SCC(=O)N2CCCC2)nnc1-c1cccs1 | -4.1% | 
64 | CN1CCN(c2ccc(S(=O)(=O)N3CCOCC3)cc2NC(=O)CCc2ccccc2)CC1 | 0.451% | 
65 | O=S(=O)(c1cccc2nonc12)N1CCN(c2cccc(Cl)c2)CC1 | -28.1% | 
66 | O=C(Nc1cccc(F)c1)[C@@H]1CCCN1 | 2.38% | 
67 | COc1cc(/C=C(\C#N)c2nc3ccccc3[nH]2)ccc1O |  | 25.9 µM (active)
68 | CC1(C)O[C@@H]2[C@H](O1)[C@@H](COS(=O)(=O)O)O[C@H]2n1ccc(=O)[nH]c1=O | 3.71% | 
69 | CCOC(=O)c1ccc(Nc2cc(C)nc3nc(C)nn23)cc1 | 1.9% | 
70 | COCc1[nH][nH]c(=O)c1C=Nc1ccc(F)cc1F | -0.912% | 
71 | CC(C)Cc1nnc(N)s1 | -3.67% | 
72 | COc1ccc(Cl)cc1NC(=O)CN(C)C(=O)c1ccc2n[nH]nc2c1 | 2.23% | 

Row | SMILES | activity change, negative = growth inhibition | Potency
73 | COc1ccccc1NC(=O)CSC1=Nc2ccccc2C2=NC(CC(=O)NCc3cccs3)C(=O)N12 (stereo not given) |  | 20.6 µM (active)
74 | COc1ccc(-c2cc(NC(C)=O)c3ncc(-c4cc(OC)c(OC)c(OC)c4)n3c2)cn1 |  | 2.59 µM (active)
75 | COc1ccc(C)cc1S(=O)(=O)Nc1cc2c3c(c1)CCC(=O)N3CCC2 | -11.1% | 
76 | CC1=C(C(=O)OCc2ccc(C)cc2)C(c2ccccc2Cl)CC(=O)N1 (stereo not given) |  | 13 µM (active)
77 | NC(=O)NC(=O)CSc1nc2cc([N+](=O)[O-])ccc2n1-c1cccc(C(F)(F)F)c1 |  | 10.3 µM (active)
78 | CCCS(=O)(=O)Nc1ccc(-c2cn3c(n2)SCC3)cc1 | -0.742% | 
79 | COc1cccc(NC(=O)c2ccc(S(=O)(=O)N(C)C)cc2)c1 | -1.56% | 
80 | CCCCC1S/C(=N/N=C/c2cccs2)NC1=O (stereo not given) | -15.9% | 
81 | Cc1ccc(-c2csc(NC(=O)c3cnccn3)n2)cc1C | -0.532% | 
82 | Nc1ccccc1/C=N\N=C/c1ccccc1N | 1.29% | 
83 | Cc1nn(C)c(Cl)c1CN1CCC(n2nccc2NC(=O)C2CCCC2)CC1 | -1.25% | 
84 | CCOC(=O)c1c(NC(=O)COc2cc(C)ccc2C(C)C)sc(C)c1C | -14.5% | 
85 | O=C(Nc1ccc(F)cc1)N1CCN(c2ccc(F)cc2)CC1 | 19.6% | 
86 | CCOC1=C2CN(S(=O)(=O)c3ccc(C)cc3)[C@H](c3cccs3)C[C@H]2[C@H]2C(=O)N(c3ccccc3)C(=O)[C@H]2C1 | -20.8% | 
87 | O=C(COc1ccccc1[N+](=O)[O-])N/N=C/c1ccc[nH]1 | 0.416% | 
88 | CC(=O)N/C(=N/c1nc(C)cc(C)n1)Nc1ccc(F)cc1F | 3.17% | 
89 | CCN(CC)Cc1nc2sc(C)c(C)c2c(=O)[nH]1 | -3.36% | 
90 | COc1ccc(Nc2cc(Cl)ccc2C(=O)O)cn1 | -2.52% | 
91 | O=C(c1ccc(F)cc1)N1CCC(C(=O)N2CCN(S(=O)(=O)c3ccccc3Br)CC2)CC1 | -22.5% | 
92 | O=C1C(=O)N(CC2COc3ccccc3O2)c2ccccc21 (stereo not given) |  | 1.64 µM (active)
93 | CCOc1ccc(N2C(=O)CSC2=NC#N)cc1 | 0.495% | 
94 | CCc1nn(CCCC(=O)NC(C)c2ccccc2)c(=O)c2cc3occc3n12 (stereo not given) | -4.62% | 
95 | COc1ccc(C(=O)Cc2cnn(-c3ccccc3)c2)c(O)c1 | -20.1% | 
